RN4220 kill = S. aureus RN4220 growth inhibition | OD600, 16 h | inhibition, % (test concentration not listed) | 330,000 compounds, 0.33% hits | AID 1259311; in the data active = inhibition above about 85%;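 note: plate controls were untreated cells for no effect and reference antibiotic for full effect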
Vc quorum ag = inducers of Vibrio cholerae quorum light production without autoinducers. V. cholerae BH1578 lux reporter, luminescence, 6 h. activation, % at 18.7 µM. 350,000 compounds, 0.16% hits; in the data active = activation mostly above about 9.7%, no sharp cut-off; inconclusive = no clear call, values can overlap the other calls; inactive = mostly below about 3.7%
Mtb hypoxia inh = Mtb hypoxia fluorescent reporter inhibition; fluorescence inhibition, % (no concentration beside the values); M. tuberculosis hypoxia-regulated fluorescent reporter, fluorescence; 300,000 compounds, 0.1% hits; in the data active = fluorescence inhibition mostly above about 23%, no sharp cut-off; inactive = mostly below about 17%
Sa ugtP lethal = kills S. aureus RN4220 lacking UgtP. 330,000 compounds, 0.54% hits. S. aureus RN4220 ugtP deletion, OD600 growth, 16 h. growth inhibition, % (test concentration not listed); in the data active = growth inhibition above about 68%;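 note: plate controls were untreated wells for no effect and antibiotic for full effect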
PfHsp40 yeast = compounds rescuing yeast from Plasmodium falciparum HSP40 toxicity | S. cerevisiae expressing PfHsp40, growth rescue, ATP luminescence | growth rescue, % at 12.5 µM | 340,000 compounds, 0.68% hits | AID 504582; in the data active = growth rescue above about 28%, passing the limit was not always enough; inconclusive = no clear call, values can overlap the other calls;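 note: yeast W303a lacking pdr1 and pdr3 grown in galactose medium; growth measured after three days at 30 °C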
CCHFV vOTU inh = blocks the CCHF virus ovarian tumor domain protease; CCHFV vOTU protease, Pep-AMC fluorescence; inhibition, % at 11.5 µM; 370,000 compounds, 0.55% hits; AID 651958; in the data active = inhibition above about 30%; note: 0% = vehicle wells with enzyme and 100% = no enzyme wells
Numbers without * were called inactive. Only some compounds are listed: those with a hit (about 1.7% of all), similar ones and a draw of the others.

For O=Nc1c(O)n(Cc2ccccc2)c2ccccc12 the results were RN4220 kill 5, Vc quorum ag 81*, Mtb hypoxia inh 5, Sa ugtP lethal 0, PfHsp40 yeast -1 and CCHFV vOTU inh 1.
For COc1cc(C=N/N=C2/NC(=O)C(CC(=O)O)S2)ccc1OCc1ccc(Cl)cc1 (stereo not given) the results were RN4220 kill 5, Mtb hypoxia inh 4 and Sa ugtP lethal 8.
`Clc1cccc(OCCCn2ccnc2)c1` gave RN4220 kill 5, Vc quorum ag 0, Sa ugtP lethal 2, PfHsp40 yeast -1 and CCHFV vOTU inh 1.
`c1ccc2c(c1)nc1n2CCN1CCN1CCCC1` gave RN4220 kill 8, Vc quorum ag -1, Mtb hypoxia inh 17, Sa ugtP lethal 11, PfHsp40 yeast 44* and CCHFV vOTU inh -7.
`O=C(CNc1cccc2ccccc12)NN=C/C(Br)=C/c1ccccc1` gave RN4220 kill -12, Mtb hypoxia inh 8 and Sa ugtP lethal -24.
`O=C(/C=C/c1ccccc1)N1CCN(CCN2C(=O)c3cccc4cccc(c34)C2=O)CC1` gave RN4220 kill 83, Vc quorum ag 0, Mtb hypoxia inh -3, Sa ugtP lethal 98*, PfHsp40 yeast -2 and CCHFV vOTU inh 9.
CCCN(CCC)Cc1c(C(=O)NN=Cc2cccs2)nnn1-c1nonc1N was read as RN4220 kill 1, Mtb hypoxia inh -7 and Sa ugtP lethal 7.
Screening COc1cc(OC)cc(N2C(=O)CC(N3CCC(C(=O)N4CCCCC4)CC3)C2=O)c1 (stereo not given) returned RN4220 kill -1, Vc quorum ag 0, Mtb hypoxia inh -17, Sa ugtP lethal -4, PfHsp40 yeast 67* and CCHFV vOTU inh 15.
Screening Cc1ccc(S(=O)(=O)NN=Cc2cn(-c3ccccc3)nc2-c2ccccc2)cc1 returned RN4220 kill -11, Mtb hypoxia inh 5 and Sa ugtP lethal -28.
`Cc1ccc(-c2cc(-c3ccc(C)cc3)[n+](-c3ccccc3)c(-c3ccc(C)cc3)c2)cc1` gave RN4220 kill 101*, Vc quorum ag -4, Sa ugtP lethal 100* and PfHsp40 yeast 229*.
`CCc1ccc(S(=O)(=O)/N=C2\C=C(Nc3ccc(C(=O)O)cc3)C(=O)c3ccccc32)cc1` gave Vc quorum ag 0, PfHsp40 yeast -1 and CCHFV vOTU inh 112*.
CC(=O)Nc1ccc(C=NNc2nc3ccccc3[nH]2)cc1 was read as RN4220 kill -1, Mtb hypoxia inh -5 and Sa ugtP lethal 6.
`O=C1NC(Cc2ccccc2)C(c2ccco2)O1` (stereo not given) gave RN4220 kill 5, Mtb hypoxia inh 3 and Sa ugtP lethal 5.
`CCSCCC(NC1=CC(=O)CC(C)(C)C1)C(=O)O` (stereo not given) gave RN4220 kill -11, Vc quorum ag 17*, Mtb hypoxia inh 5, Sa ugtP lethal -2, PfHsp40 yeast 1 and CCHFV vOTU inh -5.
Cn1c(=O)n(C)c2cc(C=NNC(=O)c3ccc(Cl)cc3Cl)ccc21 was read as RN4220 kill 4, Mtb hypoxia inh 10 and Sa ugtP lethal -4.
CC1Oc2ccccc2C=C1C=NNC(=O)c1ccccc1O (stereo not given) was read as RN4220 kill 12, Mtb hypoxia inh 5 and Sa ugtP lethal -2.
O=C(NC1CCSc2ccccc21)c1cccc(Br)c1 (stereo not given) was read as RN4220 kill 3, Vc quorum ag -2, Mtb hypoxia inh -3, Sa ugtP lethal -4, PfHsp40 yeast 94* and CCHFV vOTU inh -2.
For CC1(C)CSC(Nc2ccc(F)c(Cl)c2)=N1 the results were RN4220 kill 5, Vc quorum ag inactive, Mtb hypoxia inh 6, Sa ugtP lethal 11, PfHsp40 yeast 0 and CCHFV vOTU inh 7.
O=C(CCl)N1c2ccccc2Oc2ccc3ccccc3c21 was read as RN4220 kill 90*, Vc quorum ag -8, Mtb hypoxia inh 26, Sa ugtP lethal 99*, PfHsp40 yeast 0 and CCHFV vOTU inh -5.
Screening CCN1/C(=C/c2ccc3cc(C)ccc3[n+]2CC)Sc2ccc3sccc3c21 returned RN4220 kill 100*, Vc quorum ag -6, Sa ugtP lethal 101* and PfHsp40 yeast 0.
Screening COc1ccc(C(=O)c2coc3c2C(=O)C(=O)c2ccccc2-3)cc1 returned RN4220 kill 25, Vc quorum ag -1, Mtb hypoxia inh 11, Sa ugtP lethal 6, PfHsp40 yeast 8 and CCHFV vOTU inh 6.
Screening CC(C)CC(NC(=O)c1nc[nH]c1C(=O)N1CCN(C(=O)OC(C)(C)C)CC1)C(=O)OCc1ccccc1 (stereo not given) returned RN4220 kill 6, Mtb hypoxia inh 1 and Sa ugtP lethal 5.
For COc1cc2c(cc1OC)/C(=C/C(=O)c1ccccc1)NCC2 the results were RN4220 kill 2, Vc quorum ag -1, Mtb hypoxia inh 4, Sa ugtP lethal 0, PfHsp40 yeast 41* and CCHFV vOTU inh 10.
CCCCOc1cccc(-c2cc(C(=O)NNC(=S)NCC)c3ccccc3n2)c1 was read as RN4220 kill 4, Vc quorum ag inactive, Mtb hypoxia inh 3, Sa ugtP lethal -5, PfHsp40 yeast 47* and CCHFV vOTU inh 2.
Screening CCC1OC(=O)C(C)C(OC2C[C@@](C)(OC)C(O)C(C)O2)C(C)C(OC2OC(C)CC(N(C)C)C2O)[C@](C)(OC)CC(C)C(=O)C(C)C(O)[C@]1(C)O (stereo not given in full) returned RN4220 kill 101* and Sa ugtP lethal 100*.
For COc1ccc(O)c(C=NNC(=O)CCC(=O)Nc2ccc(C)cc2)c1 the results were RN4220 kill 1, Mtb hypoxia inh 16 and Sa ugtP lethal 5.
Screening Brc1ccc(OCc2ccccc2)c(CNCc2ccncc2)c1 returned RN4220 kill 6, Vc quorum ag -1, Mtb hypoxia inh 13, Sa ugtP lethal -3, PfHsp40 yeast 122* and CCHFV vOTU inh -5.
